Several values for one entry are separate records, joined by “and”; a condition that tells them apart may be missing. Equal entries are not always repeated. The whole screen tested about 5,500 compounds, of which about 2,000 (36%) were called active. Not shown: some 18% with an inconclusive outcome. Cut-off read from the data, not from the text of the source: active = normalized growth mostly below about 0.91 (no sharp cut-off); inconclusive = no clear call, values can overlap the other calls; inactive = mostly above about 0.92. The list shows a part of the results.
Test: chemical genetic growth profiling, strain panel (AID 1159580);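 note: tested at 20 µM; growth read once vehicle control cultures reached saturation at 30 °C; 1 = growth at the plate median or of vehicle wells; lower values mean less growth of the strain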
Conditions: S. cerevisiae deletion strains, growth OD

Measured: normalized growth

Oc1c(Cl)cc(Cl)cc1Sc1cc(Cl)cc(Cl)c1O
active: locus YAL021C, strain ccr4, stronger effect = lower value 0.067 | locus YAL026C, strain drs2, stronger effect = lower value 0.0634 | locus YAL030W, strain snc1, stronger effect = lower value 0.0557 | locus YBL061C, strain skt5, stronger effect = lower value 0.0575 | locus YBR009C, strain hhf1, stronger effect = lower value 0.061 | locus YBR023C, strain chs3, stronger effect = lower value 0.0607 | locus YBR171W, strain sec66, stronger effect = lower value 0.077 | locus YBR231C, strain swc5, stronger effect = lower value 0.0615 | locus YBR279W, strain paf1, stronger effect = lower value 0.0577 | locus YCL011C, strain gbp2, stronger effect = lower value 0.0589 | locus YCL016C, strain dcc1, stronger effect = lower value 0.064 | locus YCL069W, strain vba3, stronger effect = lower value 0.0603 | locus YCR088W, strain abp1, stronger effect = lower value 0.0604 | locus YDL005C, strain med2, stronger effect = lower value 0.0721 | locus YDL040C, strain nat1, stronger effect = lower value 0.0555 | locus YDR001C, strain nth1, stronger effect = lower value 0.0578 | locus YDR069C, strain doa4, stronger effect = lower value 0.0618 | locus YDR137W, strain rgp1, stronger effect = lower value 0.09 | locus YDR159W, strain sac3, stronger effect = lower value 0.0888 | locus YDR195W, strain ref2 0.123 | locus YDR297W, strain sur2, stronger effect = lower value 0.0581 | locus YDR334W, strain swr1, stronger effect = lower value 0.0632 | locus YDR335W, strain msn5, stronger effect = lower value 0.0596 | locus YDR392W, strain spt3, stronger effect = lower value 0.081 | locus YEL003W, strain gim4, stronger effect = lower value 0.0535 | locus YEL037C, strain rad23, stronger effect = lower value 0.0573 | locus YEL061C, strain CIN8 (second series), stronger effect = lower value 0.0607 | locus YER015W, strain faa2, stronger effect = lower value 0.0587 | locus YER016W, strain bim1, stronger effect = lower value 0.0576 | locus YER111C, strain swi4, stronger effect = lower value 0.0718 | locus YER155C, strain BEM2 (second series), stronger effect = lower value 0.0937 | locus YFR010W, strain ubp6, stronger effect = lower value 0.0679 | locus YGL167C, strain pmr1, stronger effect = lower value 0.0712 | locus YGL173C, strain kem1, stronger effect = lower value 0.0685 | locus YGL227W, strain vid30, stronger effect = lower value 0.0624 | locus YGL240W, strain doc1, stronger effect = lower value 0.0755 | locus YGL253W, strain hxk2, stronger effect = lower value 0.0537 | locus YHR013C, strain ard1, stronger effect = lower value 0.105 | locus YHR027C, strain rpn1, stronger effect = lower value 0.0591 | locus YHR079C, strain IRE1, stronger effect = lower value 0.129 | locus YHR142W, strain chs7, stronger effect = lower value 0.0784 | locus YJL092W, strain hpr5, stronger effect = lower value 0.0598 | locus YJL095W, strain BCK1 (second series), stronger effect = lower value 0.0564 | locus YJL115W, strain asf1, stronger effect = lower value 0.0719 | locus YJL129C, strain trk1, stronger effect = lower value 0.0818 | locus YJL154C, strain vps35, stronger effect = lower value 0.0607 | locus YJL164C, strain tpk1, stronger effect = lower value 0.0913 | locus YJL166W, strain qcr8, stronger effect = lower value 0.0591 | locus YJR066W, strain TOR1, stronger effect = lower value 0.00096 | locus YKL160W, strain elf1, stronger effect = lower value 0.0607 | locus YKR026C, strain gcn3, stronger effect = lower value 0.0616 | locus YKR091W, strain srl3, stronger effect = lower value 0.0572 | locus YLL001W, strain dnm1, stronger effect = lower value 0.0641 | locus YLL026W, stronger effect = lower value 0.0559 | locus YLL041C, strain sdh2, stronger effect = lower value 0.0561 | locus YLR027C, strain aat2, stronger effect = lower value 0.0575 | locus YLR113W, strain HOG1, stronger effect = lower value 0.152 | locus YLR221C, strain rsa3, stronger effect = lower value 0.0589 | locus YLR258W, strain gsy2, stronger effect = lower value 0.0608 | locus YLR262C, strain YPT6 (second series), stronger effect = lower value 0.0722 | locus YLR320W, strain mms22, stronger effect = lower value 0.0755 | locus YLR342W, strain FKS1, stronger effect = lower value 0.0628 | locus YLR357W, strain rsc2, stronger effect = lower value 0.119 | locus YLR370C, strain arc18, stronger effect = lower value 0.0603 | locus YLR384C, strain iki3, stronger effect = lower value 0.0584 | locus YML120C, strain ndi1, stronger effect = lower value 0.0563 | locus YMR058W, strain fet3, stronger effect = lower value 0.0603 | locus YMR125W, strain sto1, stronger effect = lower value 0.0858 | locus YMR129W, stronger effect = lower value 0.0578 | locus YMR205C, strain PFK2, stronger effect = lower value 0.0864 | locus YMR231W, strain pep5, stronger effect = lower value 0.0649 | locus YNL071W, strain lat1, stronger effect = lower value 0.0603 | locus YNL183C, strain NPR1, stronger effect = lower value -0.00055 | locus YNL209W, strain ssb2, stronger effect = lower value 0.0572 | locus YNL248C, strain rpa49, stronger effect = lower value 0.0762 | locus YNL322C, strain KRE1 (second series), stronger effect = lower value 0.0643 | locus YNR049C, strain mso1, stronger effect = lower value 0.0565 | locus YOR001W, strain rrp6, stronger effect = lower value 0.0689 | locus YOR070C, strain gyp1, stronger effect = lower value 0.0566 | locus YOR080W, strain dia2, stronger effect = lower value 0.0627 | locus YOR083W, strain WHI5, stronger effect = lower value 0.0603 | locus YOR106W, strain vam3, stronger effect = lower value 0.0687 | locus YOR231W, strain MKK1, stronger effect = lower value 0.118 | locus YOR265W, strain rbl2, stronger effect = lower value 0.0558 | locus YOR270C, strain vph1, stronger effect = lower value 0.113 | locus YOR290C, strain snf2, stronger effect = lower value 0.0666 | locus YPL051W, strain arl3, stronger effect = lower value 0.0608 | locus YPL078C, strain atp4, stronger effect = lower value 0.0682 | locus YPL106C, strain sse1, stronger effect = lower value 0.111 | locus YPL240C, strain hsp82, stronger effect = lower value 0.0577 | locus YPL256C, strain CLN2, stronger effect = lower value 0.147
inactive: locus YBR021W, strain FUR4, stronger effect = lower value 0.989 | locus YBR229C, strain ROT2, stronger effect = lower value 0.998 | locus YCL029C, strain bik1, stronger effect = lower value 0.964 | locus YDL035C, strain GPR1, stronger effect = lower value 1.05 | locus YDL074C, strain BRE1, stronger effect = lower value 0.979 | locus YDL101C, strain DUN1, stronger effect = lower value 0.978 | locus YDL185W, strain tfp1, stronger effect = lower value 0.966 | locus YDL192W, strain arf1, stronger effect = lower value 0.992 | locus YDR101C, strain arx1, stronger effect = lower value 0.978 | locus YDR150W, strain NUM1, stronger effect = lower value 0.982 | locus YDR162C, strain NBP2, stronger effect = lower value 1.01 | locus YDR318W, strain mcm21, stronger effect = lower value 0.98 | locus YDR388W, stronger effect = lower value 0.983 | locus YDR502C, strain sam2, stronger effect = lower value 0.985 | locus YEL061C, strain CIN8, stronger effect = lower value 0.988 | locus YER110C, stronger effect = lower value 0.964 | locus YER155C, strain BEM2, stronger effect = lower value 0.985 | locus YER167W, strain BCK2, stronger effect = lower value 0.996 | locus YGL078C, strain dbp3, stronger effect = lower value 0.984 | locus YGL086W, strain mad1, stronger effect = lower value 0.995 | locus YGL248W, strain PDE1, stronger effect = lower value 0.981 | locus YGR078C, strain PAC10, stronger effect = lower value 0.981 | locus YGR135W, strain pre9, stronger effect = lower value 0.98 | locus YGR229C, strain SMI1, stronger effect = lower value 1.02 | locus YGR252W, strain gcn5, stronger effect = lower value 1.03 | locus YHR079C, strain IRE1 (second series), stronger effect = lower value 0.966 | locus YHR094C, strain hxt1, stronger effect = lower value 0.976 | locus YHR129C, strain ARP1, stronger effect = lower value 0.994 | locus YHR200W, strain rpn10, stronger effect = lower value 0.97 | locus YIL066C, strain RNR3, stronger effect = lower value 1.01 | locus YIL073C, strain SPO22, stronger effect = lower value 0.942 | locus YIL125W, strain kgd1, stronger effect = lower value 0.996 | locus YIR030C, strain dcg1, stronger effect = lower value 1.01 | locus YJL134W, strain LCB3, stronger effect = lower value 0.989 | locus YJL168C, strain set2, stronger effect = lower value 0.984 | locus YJL187C, strain SWE1 (second series), stronger effect = lower value 0.969 | locus YJR043C, strain POL32, stronger effect = lower value 1.05 | locus YJR075W, strain HOC1, stronger effect = lower value 0.962 | locus YKL009W, strain mrt4, stronger effect = lower value 0.956 | locus YKL068W, stronger effect = lower value 0.978 | locus YKL085W, strain MDH1 (second series), stronger effect = lower value 0.973 | locus YKL085W, strain MDH1, stronger effect = lower value 0.973 | locus YKR001C, strain vps1, stronger effect = lower value 1.01 | locus YLR039C, strain RIC1, stronger effect = lower value 0.945 | locus YLR058C, strain SHM2, stronger effect = lower value 0.984 | locus YLR102C, strain apc9, stronger effect = lower value 0.962 | locus YLR262C, strain YPT6, stronger effect = lower value 1 | locus YLR268W, strain sec22, stronger effect = lower value 0.976 | locus YLR330W, strain CHS5, stronger effect = lower value 0.995 | locus YLR342W, strain FKS1 (second series), stronger effect = lower value 1.05 | locus YLR371W, strain rom2, stronger effect = lower value 0.994 | locus YLR418C, strain cdc73, stronger effect = lower value 0.979 | locus YML016C, strain PPZ1, stronger effect = lower value 0.991 | locus YML032C, strain rad52, stronger effect = lower value 0.986 | locus YML124C, strain tub3, stronger effect = lower value 0.989 | locus YMR078C, strain ctf18, stronger effect = lower value 0.989 | locus YMR223W, strain ubp8, stronger effect = lower value 0.991 | locus YMR307W, strain GAS1, stronger effect = lower value 1.17 | locus YNL067W, strain RPL9B, stronger effect = lower value 0.941 | locus YNL233W, strain BNI4, stronger effect = lower value 0.966 | locus YNL250W, strain rad50, stronger effect = lower value 0.98 | locus YNL271C, strain bni1, stronger effect = lower value 0.996 | locus YNL298W, strain CLA4, stronger effect = lower value 0.967 | locus YNL307C, strain MCK1, stronger effect = lower value 0.975 | locus YNR052C, strain pop2, stronger effect = lower value 0.982 | locus YOL006C, strain TOP1, stronger effect = lower value 0.921 | locus YOL012C, strain htz1 0.709 | locus YOL147C, strain pex11, stronger effect = lower value 0.975 | locus YOR061W, strain CKA2, stronger effect = lower value 0.994 | locus YOR069W, strain VPS5, stronger effect = lower value 0.989 | locus YOR136W, strain idh2, stronger effect = lower value 0.978 | locus YOR144C, strain elg1, stronger effect = lower value 0.993 | locus YOR184W, strain ser1, stronger effect = lower value 0.979 | locus YOR316C, strain cot1, stronger effect = lower value 0.97 | locus YPL055C, strain LGE1, stronger effect = lower value 0.973 | locus YPL241C, strain CIN2, stronger effect = lower value 0.984 | locus YPR119W, strain clb2, stronger effect = lower value 0.985 | locus YPR141C, strain kar3, stronger effect = lower value 0.979 | locus YPR163C, strain tif3, stronger effect = lower value 0.983 | locus YPR167C, strain met16, stronger effect = lower value 0.986 | strain wtn01, stronger effect = lower value 0.995
0.951 (inactive) and 0.106 (active): locus YJL095W, strain BCK1, stronger effect = lower value
0.99 (inactive) and 0.152 (active): locus YHR030C, strain SLT2, stronger effect = lower value
